# Data published in PubChem BioAssay (Tox21).
# Records with an inconclusive call do not appear. Entries that show only a call come without a potency. Unmarked numbers belong to inactive results. Activity calls are given as the source filed them. Calls come from the whole dose curve; as a rule, active = well fitted activation curve with a large enough effect in the repeat runs; inconclusive = weak or mixed curves; inactive = flat fitted curve, though single readings scatter.
# Test: A CellTox Green Cytotoxicity Assay to monitor cytotoxicity in HepG2 cells - 8 hour (AID 1224890); note: nearly all actives have a fitted effect of over 45% in size
# Settings: CellTox Green fluorescence; series mostly up to 76.8 µM
# Description: National Center for Advancing Translational Sciences [NCATS]
# NIH Chemical Genomics Center [NCGC]
# U.S. Environmental Protection Agency [EPA]
# National Institutes of Environmental Health Sciences [NIEHS]
# National Toxicology Program [NTP]
# Cell-based models are critical for drug discovery. Determining the natural cytotoxic effects resulting from test compounds is an essential research activity. A CellTox Green Cytotoxicity Assay to monitor cytotoxicity in real time of continues cell culture during 40 hours of the compound treatment was used to screen Tox21 10K library compounds in HepG2 cells. CellTox Green Cytotoxicity Assay is a nonlytic, homogeneous, biofluorescent method to measure cytotoxicity in cell culture after experimental manipulation. The assay system uses a proprietary asymmetric cyanine dye that is excluded from viable cells but preferentially stains the dead cell's DNA. […] Viable cells produce no appreciable increases in fluorescence. Therefore, the fluorescence signal produced by the binding interaction with dead cell DNA is proportional to cytotoxicity.
# The mixture of HepG2 cell suspension and reagents were dispensed at 600cells/6 ul/well in 1536-well tissue culture treated black solid bottom plates using a Multidrop dispenser. After the assay plates were incubated at a 37 C/5% CO2 incubator for 5 hours, 23 nL of compounds dissolved in DMSO, positive and negative controls was transferred to the assay plate by a pintool work station. The plates were incubated at 37 C for 40 hours. The fluorescence intensity were measured at 0h, 8h, 16h, 24h, 32h and 40h time points using ViewLux plate reader during compound treatment.
SMILES,Potency,cytotoxicity increase
CO/N=C1\CN(c2nc3c(cc2F)c(=O)c(C(=O)O)cn3C2CC2)CC1CN (stereo not given),inactive,
CN1CCN(c2c(F)cc3c(=O)c(C(=O)O)cn4c3c2OCN4C)CC1,,-3.25% [at 15.8 µM]
CC(C)=CC=O,inactive,
Oc1ccc(Nc2ccccc2)cc1,inactive,
CC1CC(O)CC(C)(C)C1 (stereo not given),inactive,
CN(C(=O)C(Cl)Cl)c1ccc(OC(=O)c2ccco2)cc1,inactive,
Nc1c(I)cc(I)c(C(=O)N(CCC(=O)O)c2ccccc2)c1I,inactive,
C[Si]1(C)O[Si](C)(C)O[Si](C)(C)O1,inactive,
Nc1ccc(C(=O)OCCCOC(=O)c2ccc(N)cc2)cc1,inactive,
CC(=O)Nc1ccc(N)cc1,inactive,
Oc1cc(O)c(Cl)cc1Cl,inactive,
CCC(C)=O,inactive,
CCCCN(CCCC)CCCOC(=O)c1ccc(N)cc1,inactive,
c1ccc(COCc2ccccc2)cc1,inactive,
CCCCCCCCSCCO,inactive,
CC1=C(/C=C/C(C)=C\C=C\C(C)=C\C(=O)O)C(C)(C)CCC1,inactive,
CCC(C(=O)OCCOCCN(CC)CC)c1ccccc1 (stereo not given),inactive,
CC(N)CN (stereo not given),inactive,
COC(=O)CC(=O)C(C)(C)C,inactive,
CC(=O)N(c1onc(C)c1C)S(=O)(=O)c1ccc(N)cc1,inactive,

SMILES,Potency,cytotoxicity increase
CCC(C)(O)CCC=C(C)C (stereo not given),inactive,
CCOC(=O)[C@@H](C)Oc1ccc(Oc2nc3ccc(Cl)cc3o2)cc1,inactive,
CN(C)CCOC1=Cc2ccccc2Sc2ccc(Cl)cc21,inactive,
CNC(=S)NC,inactive,
COc1cc2[nH]c(=O)[nH]c(=O)c2cc1OC,inactive,
O=c1[nH]c2ccc(S(=O)CCN3CCC(Cc4ccc(F)cc4)CC3)cc2o1 (stereo not given),inactive,
CC#N,inactive,
CCOC(=O)C(C)Oc1ccc(Oc2nc3ccc(Cl)cc3o2)cc1 (stereo not given),inactive,
CCOc1cc(N)c(Cl)cc1C(=O)NCC1CN(Cc2ccc(F)cc2)CCO1 (stereo not given),inactive,
CCOC(=O)N1CCC(n2c(=O)[nH]c3cc(Cl)ccc32)CC1,inactive,
CSc1ccc(Oc2ccc(S(N)(=O)=O)cc2CN(C)C)cc1C,inactive,
O=C(Nc1ccccc1)Nc1ccccc1,inactive,
CCOC(=O)c1ccccc1OC,inactive,
CC(C)(O)c1ccccc1CC[C@@H](SCC1(CC(=O)O)CC1)c1cccc(/C=C/c2ccc3ccc(Cl)cc3n2)c1,inactive,
O=S1OCCO1,inactive,
CC1CC(=O)NN=C1c1ccc(NCC(C)(C)NCC(O)COc2cc(Cl)ccc2C#N)cc1 (stereo not given),inactive,
C[N+](C)(C)CCOC(N)=O,inactive,
CC(C)C(OC(=O)c1ccccc1)C(C)(C)COC(=O)c1ccccc1 (stereo not given),inactive,
C(=C\c1ccccc1)/CN1CCN(C(c2ccccc2)c2ccccc2)CC1,inactive,
O=C(CCCCCCC(=O)Nc1ccccc1)NO,inactive,
